High-throughput results (PubChem)
HT1080 IDH1KD tx: HT-1080 IDH1 knockdown cell toxicity (counter line) | HT-1080 IDH1 knockdown viability, ATP luminescence, 48 h | Potency, µM (doses to about 46.1 µM), for inactives: top-dose activity, negative = toxicity, hits mostly cytotoxic | hit rate 2% among 360,000;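 note: 0% = DMSO wells and -100% = cell-free medium wells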
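IDH1KD HT-1080 cells, 750/well, RPMI + 5% FBS; compound pinned after 2 h settling; 48 h, 37 °C; CellTiter-Glo luminescence; % activity normalised to DMSO and no-cell wells; curves fitted, classed by r2 and efficacy.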
DT40 TDP1 CPT: growth inhibition of DT40 Tdp1-/-;hTDP1 cells with camptothecin (screen for TDP1 inhibitors); chicken DT40 Tdp1-/-;hTDP1 cells + 20 nM CPT, ATP luminescence, 48 h; Potency, µM (highest dose often 46.2 µM), without a hit: at the highest dose activity change, negative = growth inhibition, most hits filed as inhibitors; hit rate 12% among 420,000; AID 686979; note: nearly all actives have a fitted effect of over 55% in size
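Chicken DT40 Tdp1-/- cells stably complemented with human TDP1 were seeded at 400 cells/well in medium containing 20 nM camptothecin, exposed to pin-transferred compounds, and grown at 37 °C for at least 48 hr. Viability was read as ATP luminescence.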
KB-V1 MDR tox: KB-V1 MDR subline cytotoxicity; KB-V1 MDR cells viability, CellTiter-Glo, 72 h; Potency, µM (series often up to 46.1 µM), usual class: cytotoxic; hit rate 3.4% among 400,000; AID 1347076; note: nearly all actives have a fitted effect of over 60% in size
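KB-V1, DMEM (no phenol red) + 10% FBS; cpd pin-transferred, titration series; 72 h, 37 degrees C; CellTiter-Glo, luminescence. Data normalized, curve-fit.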
KB-3-1 cytotox: kills parental KB-3-1 adenocarcinoma cells; KB-3-1 viability, CellTiter-Glo ATP luminescence, 72 h; Potency, µM (titrated, usually from 46.1 µM), most hits filed as cytotoxic; hit rate 1.4% among 400,000; AID 1347075; note: nearly all actives have a fitted effect of over 60% in size
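Cytotoxicity in the drug-sensitive parental line KB-3-1 was scored as loss of CellTiter-Glo luminescence following 72 h incubation with compound. Values come from curve fitting of normalized concentration-response data.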
DT40 TDP1 no CPT: qHTS for Inhibitors of human tyrosyl-DNA phosphodiesterase 1 (TDP1): qHTS in cells in absence of CPT. DT40 Tdp1-/- hTDP1 cells, no CPT, ATP luminescence, 48 h. Potency, µM (doses to about 46.2 µM), for the others: at the top dose activity change, negative = growth inhibition, actives largely listed as inhibitors. hit rate 15% among 420,000. AID 686978, 2013; note: nearly all actives have a fitted effect of over 55% in size
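Seeded 400 DT40-hTDP1 cells/well (vehicle DMSO, no 20 nM CPT); pinned compounds; ≥48 hr at 37 °C; CellTiter-Glo luminescence as viability measure.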
HT1080NT lethal: kills 2HG-producing HT-1080-NT fibrosarcoma cells. AID 686970. HT-1080-NT fibrosarcoma viability, CellTiter-Glo ATP luminescence, 48 h. hit rate 1.6% among 360,000. Potency, µM (highest dose often 46.1 µM), without a hit: top-dose activity, negative = less viability, usual class: cytotoxic;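 note: NT is the 2HG producing partner of a matched IDH1 knockdown line; 0% = DMSO-treated cells and -100% = media-only wells without cells; nearly all actives have a fitted effect of over 55% in size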
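Fibrosarcoma NT cells, 750 per well in 5% FBS RPMI, were exposed to compound for 48 hours. Viability: CellTiter-Glo luminescence.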
* marks the source's active call; other numbers are inactive results; i = inactive; ? = inconclusive; / = no result shown. Shown are actives, neighbours in structure and some others; about 19% of the full set was active somewhere. Calls come from the whole dose curve; as a rule, active = well fitted curve in the direction sought with a large enough effect; inconclusive = small, poorly fitted or top-dose-only effect, or another doubt; inactive = no such curve, though single readings can be large; an effect the other way counts as inactive or inconclusive. Unless noted, % is set by controls: 0 for no effect and ±100 for the full control effect; potency is the fitted concentration of half-maximal effect.

SMILES | HT1080 IDH1KD tx | DT40 TDP1 CPT | KB-V1 MDR tox | KB-3-1 cytotox | DT40 TDP1 no CPT | HT1080NT lethal
C=C(C1=CCN(S(=O)C(C)(C)C)[C@H]1CCO)c1ccccc1 (some centres undefined) | -4% | 13µM* | i | ? | ? | -5%
CCN(Cc1ccccc1)S(=O)(=O)c1ccc(C(=O)Nc2nnc(C3CC3)o2)cc1 | -17% | ? | i | ? | 16µM* | -15%
CC(=O)c1cccc(OCc2cc(C(=O)N(C)Cc3nccs3)no2)c1 | 2% | ? | i | i | -33% | 10%
COc1ccc(-n2nc(C(=O)NCC(=O)NCC3COc4ccccc4O3)c3ccccc3c2=O)cc1OC (centres undefined) | -1% | ? | i | i | ? | 0%
CC1(C)Cc2ccccc2C(Nn2cnnc2)=N1 | 2% | -1% | i | i | -8% | 6%
COC(=O)c1ccc(/C=C2/SC(=S)N(CCC(=O)NCCCN3CCOCC3)C2=O)cc1 | 17% | ? | i | i | ? | 0%
Cc1cc2c(cc1C)N(Cc1ccc(Cl)cc1)C1=NCCCN12 | ? | 2.6µM* | ? | ? | 5.2µM* | 26µM*
COc1ccc(/C(O)=C/c2nc3ccc(C(=O)NCCc4cccc(C)c4)cc3[nH]c2=O)cc1OC | 17% | 2.9µM* | i | 10µM* | 2.3µM* | 8%
Cc1ccc(CSc2ccc(S(=O)(=O)N3CCCC3)cn2)cc1 | -1% | -13% | i | i | -24% | -4%
COc1ccccc1OCCOc1ccc(C(=O)c2ccccc2)cc1 | 1% | 18µM* | ? | i | ? | 2%
CCCCCCNc1nc(NCc2ccco2)nc(OCC)n1 | -22% | 21µM* | ? | ? | 18µM* | -17%
Cc1cccc(N2CCN(C(=O)c3c4c(nc5ccccc35)C(=O)N(C3CCCCC3)C4)CC2)c1C | / | 7.3µM* | i | i | 5.8µM* | /
Cc1cc(O)ccc1NC(=S)NC(=O)c1cncc(Br)c1 | ? | 15µM* | ? | i | 16µM* | -14%
COc1ccc(CNC(=O)Nc2nc(C(N)Cc3ccc(C(F)(F)F)cc3)cs2)cc1 (centres undefined) | ? | ? | ? | ? | 21µM* | ?
O=S(=O)(NCCc1csc2nc(-c3ccc(F)cc3)nn12)c1ccc(Oc2ccccc2)cc1 | / | 15µM* | / | / | 21µM* | /
Cc1cccc(NC(=O)c2nc[nH]c2C(=O)NC[C@H](C)O)c1 | -1% | -20% | i | i | ? | 8%
COC(=O)c1ccccc1NC(=O)c1ccccc1SC | 0% | -7% | i | i | -19% | -8%
CCNC(=O)CC1C(=O)N(c2ccc(F)cc2)C(=O)N1Cc1ccc(OC)cc1 (centres undefined) | 0% | -1% | i | i | -8% | 8%
COc1cccc(-c2nnc(SCC(=O)Nc3cc(C)on3)n2C)c1 | 9% | 12% | i | i | 3% | 1%
CS(=O)(=O)Nc1cccc(C2=NN(C(=O)c3ccccc3)C(c3cccs3)C2)c1 (centres undefined) | -11% | 21µM* | i | i | ? | 1%
COc1ccc(C(CC(=O)N2CCCCC2)c2c(OC)cc(OC)c3c(-c4ccccc4)cc(=O)oc23)cc1 (centres undefined) | -13% | ? | ? | i | ? | -24%
CCc1ccc(CNC(=O)C2CCN(c3nnc(-n4c(C)ccc4C)s3)CC2)cc1 | / | ? | / | / | 8.2µM* | /
O=C(c1ccc(F)cc1)N1CCN(Cc2ccccc2)CC1 | 12% | -9% | i | i | 1% | 10%
Cc1ccc(-n2cc(CNCCN3CCOC3=O)c(-c3ccc(F)cc3)n2)cc1 | -23% | 23µM* | ? | i | ? | -20%
c1csc(-c2nc3nc4ccccc4nc3n2Cc2ccc3c(c2)OCO3)c1 | -19% | 18µM* | i | ? | ? | -12%
SMILES | HT1080 IDH1KD tx | DT40 TDP1 CPT | KB-V1 MDR tox | KB-3-1 cytotox | DT40 TDP1 no CPT | HT1080NT lethal
COc1ccc(/C=N/NC(=O)c2cc(C(C)(C)C)[nH]n2)cc1COc1ccc(F)cc1F | ? | ? | ? | ? | 23µM* | ?
COc1ccccc1OC1=NS(=O)(=O)c2ccccc21 | 11% | 21µM* | i | i | 13µM* | 5%
O=C(Cn1cnc2c(nnn2Cc2ccccc2)c1=O)N1CCN(c2ccccc2)CC1 | 1% | ? | i | i | 23µM* | 4%
CCN(CC)c1nc(C#N)nc(N2CCOCC2)n1 | / | 10µM* | ? | i | 10µM* | /
O=C(Nc1ccc(Cl)cc1)Nc1cccnc1 | -2% | 16µM* | i | i | ? | 1%
Cc1oc(-c2cc(F)ccc2F)nc1CN1CCN(c2ncnc3ccccc23)CC1 | -6% | 12µM* | ? | i | 21µM* | -16%
CC(C)(C)C1=C(C#N)C(c2ccc3c(c2)OCO3)C(C#N)=C(N)O1 (centres undefined) | 10% | ? | i | i | -8% | -1%
CC(=O)Nc1ccc(NC(=O)C(C)OC(=O)/C=C/c2cnc3ccccc3n2)cc1 (centres undefined) | 2% | -22% | i | i | -5% | 26%
COc1ccc(Nc2nn(-c3ccc(OC(F)(F)F)cc3)nc2C(C)=O)cc1 | / | -20% | / | / | -5% | /
COc1cccc(-c2nc(CS(=O)(=O)CC(=O)Nc3ccccc3Cl)c(C)o2)c1 | -25% | ? | 6.5µM* | 15µM* | ? | -30%
CC1=CC(C)(C)N(C(=O)CSc2nnc(N)s2)c2ccccc21 | -3% | -21% | i | i | -38% | -1%
CC(/C=N/NC(=O)Cn1cnc2ccccc21)=C\c1ccccc1 | -9% | 23µM* | i | i | ? | -3%
CCOc1ccc(C2C=C(c3ccc(F)cc3)Nc3ncnn32)cc1 (centres undefined) | -2% | -21% | i | i | ? | 2%
COc1cccc(CN2C(=O)CCC2(C)C(=O)NC2CCCCC2)c1 (centres undefined) | -2% | -10% | i | i | 4% | 0%
Cc1ccc(C)c(N2CCN(C(=O)c3ccc(Cn4c(=S)[nH]c5ccc(N6CCOCC6)cc5c4=O)cc3)CC2)c1 | 7% | ? | i | i | 15µM* | -1%
